GAA inh = inhibitors of human lysosomal alpha-glucosidase; P10253; purified human GAA, 4-MU-alpha-glucoside fluorescence; Potency, µM (highest dose often 76.9 µM), without a hit: at the highest dose activity change, negative = inhibition, most hits filed as inhibitors; hit rate 0.005% among 200,000; AID 1466;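 also: potency is read from the fitted curve at half-maximal effect; plate controls were uninhibited enzyme wells for no effect and no-enzyme background for full effect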
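Activity normalized between no-enzyme (basal) and enzyme-only wells. Conditions: 4 nM human enzyme, 400 uM fluorogenic substrate, citrate/phosphate pH 5.0 with Tween-20, 20 min room temperature, compounds up to 77 uM.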
GAA glycogen mod = GAA glycogen-cleavage inhibition or activation | P10253 | recombinant GAA, glycogen substrate, Amplex Red glucose oxidase fluorescence | Potency, µM (highest dose often 76.4 µM), inactives show at the top dose activity change, negative = inhibition, usual class: inhibitors | hit rate 0.38% among 300,000 | AID 2100;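 also: potency is read from the fitted curve at half-maximal effect; 0% = full enzyme reaction and -100% = no-enzyme basal signal; the screen sought inhibitors and activators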
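Recombinant human alpha-glucosidase (4 nM final) hydrolysed bovine liver glycogen (30 ug) for 40 min at 37 C in pH 5.0 citrate/phosphate with 0.01% Tween-20. Released glucose detected by glucose oxidase/Amplex Red, Ex 573/Em 610 nm. Compounds up to 77 uM; AC50 from Hill fits.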
N370S GC = inhibits or activates N370S mutant glucocerebrosidase; hit rate 0.092% among 330,000; Potency, µM (titrated, usually from 59.4 µM), inactives show at the top dose activity change, negative = inhibition, hits mostly inhibitors; N370S GC spleen homogenate, 4MU-glucoside fluorescence;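 also: potency is read from the fitted curve at half-maximal effect; 0% = full enzyme activity and -100% = no enzyme basal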
aGlu spleen mod = lysosomal alpha-glucosidase (human) modulation; human spleen homogenate, 4-MU-alpha-glucoside fluorescence; Potency, µM (series often up to 79.9 µM), without a hit: top-dose activity change, negative = inhibition, usual class: inhibitors; hit rate 0.006% among 240,000; AID 2112;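 also: potency is read from the fitted curve at half-maximal effect; 0% = enzyme with vehicle and -100% = no enzyme basal signal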
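Human spleen homogenate (1 ug) with 4-methylumbelliferyl-alpha-D-glucopyranoside (1 mM final) in 50 mM citrate/phosphate pH 5.0, 0.01% Tween-20; 40 min at 37 C. Stopped at pH 10; 4-MU fluorescence Ex 365/Em 440 nm; AC50 by Hill fit.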
aGal spleen mod = inhibitors or activators of human alpha-galactosidase in spleen homogenate; P06280; human spleen homogenate, 4MU-alpha-Gal fluorescence, 40 min; Potency, µM (titrated, usually from 80 µM), without a hit: at the top dose activity change, negative = inhibition, most hits filed as inhibitors; hit rate 0.008% among 240,000; AID 2107;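 also: potency is read from the fitted curve at half-maximal effect; 0% = enzyme with vehicle and -100% = no enzyme basal signal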
Target sequence (P06280 32-429 limits assumed): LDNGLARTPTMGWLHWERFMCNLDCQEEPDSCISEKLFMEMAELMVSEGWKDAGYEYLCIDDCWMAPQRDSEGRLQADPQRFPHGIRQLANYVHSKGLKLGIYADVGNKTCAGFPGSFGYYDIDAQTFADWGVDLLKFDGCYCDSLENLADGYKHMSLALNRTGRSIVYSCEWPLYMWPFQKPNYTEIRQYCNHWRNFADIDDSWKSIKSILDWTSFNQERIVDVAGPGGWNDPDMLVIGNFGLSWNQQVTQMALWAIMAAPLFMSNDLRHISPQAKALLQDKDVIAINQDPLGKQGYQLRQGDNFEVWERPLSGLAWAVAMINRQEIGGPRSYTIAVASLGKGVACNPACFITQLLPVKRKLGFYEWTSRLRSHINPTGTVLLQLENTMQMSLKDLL
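Spleen homogenate 1 ug + cpd (titration) + 4-MU-alpha-D-galactopyranoside 1 mM; 37C 40 min; 50 mM citrate/phosphate pH 5.0, 0.01% Tween-20; stop pH 10; fluorescence 365/440; AC50 via Hill.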
GLA inh pH 4.5 = alpha-galactosidase A (human) inhibition, pH 4.5; purified enzyme, 4-MU-alpha-Gal fluorescence, pH 4.5; activity change, negative = inhibition, % at 105 µM; 230,000 tested, under 10 active; AID 1467;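 also: 0% = full activity with enzyme and -100% = basal without enzyme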
Active calls of the source: *; [ ] = dose if it differs, or a comment. Shown are actives, neighbours in structure and some others; about 0.43% of the full set was active somewhere. Calls follow the shape of the dose curve; as a rule, active = well fitted curve in the direction sought with a large enough effect; inconclusive = small, poorly fitted or top-dose-only effect, or another doubt; inactive = no such curve, though single readings can be large; an effect the other way counts as inactive or inconclusive.

Results for c1ccc(-c2nc3ccccn3c2NC2CCCC2)nc1 ?
GAA inh: -0.9%; GAA glycogen mod: 11.1µM*; N370S GC: -18.0%; aGlu spleen mod: -0.3%; aGal spleen mod: 9.3%; GLA inh pH 4.5: -0.7

What do the screens show for `Cc1ccc(F)cc1-c1ccc(C(=O)N=C(N)N)o1`?
N370S GC: -6.9%; aGlu spleen mod: 7.1%; aGal spleen mod: 7.1%

How did COc1cc(C/C=C\c2ccccc2)c(OC)cc1O do in these assays?
N370S GC: -7.5%; aGlu spleen mod: -5.5%; aGal spleen mod: -10.9%; GLA inh pH 4.5: -14.0

Results for Cc1cc(O)c(C(C)C)cc1N=C1CSC(=O)N1 ?
GAA inh: 5.1%; GAA glycogen mod: 17.6µM*; N370S GC: 1.6%; aGlu spleen mod: 7.7%; aGal spleen mod: 5.0%; GLA inh pH 4.5: -5.6

What do the screens show for `Cc1ccn2c(NC3CCCC3)c(-c3ccncc3)nc2c1`?
GAA inh: -9.6%; GAA glycogen mod: 28.2µM*; N370S GC: -3.1%; aGlu spleen mod: 3.0%; aGal spleen mod: 6.3%; GLA inh pH 4.5: 3.4[21.1 µM]

Results for CCOC(=O)Nc1ccc2c(c1)N(C(=O)CN(CC)CC)c1ccccc1CC2 ?
GAA glycogen mod: 8.91µM*; N370S GC: -18.2%

What do the screens show for `CCC(C)c1cc([N+](=O)[O-])cc([N+](=O)[O-])c1OC(=O)OC(C)C` (stereo unspecified)?
N370S GC: -4.1%; aGlu spleen mod: 1.4%; aGal spleen mod: -2.3%

What do the screens show for `FC(F)(F)C(F)(F)C(F)(F)c1nnc2ccc(N3CCOCC3)nn12`?
GAA inh: -0.8%; GAA glycogen mod: 2.5%; N370S GC: 19.8%; aGlu spleen mod: -11.7%; aGal spleen mod: 3.0%; GLA inh pH 4.5: -12.6

How did Cc1cc(O)c(/C=N/Nc2ccccc2Cl)c(=O)o1 do in these assays?
GAA inh: -1.3%; GAA glycogen mod: 25.1µM*; N370S GC: -2.2%; aGlu spleen mod: -3.6%; aGal spleen mod: 8.7%; GLA inh pH 4.5: -4.1

What do the screens show for `COc1ccc(-c2cnc(NCc3ccc(C)cc3)n2C)cc1`?
GAA glycogen mod: 10µM*

What do the screens show for `Cc1ccc(Nc2c(-c3ccc(N4CCOCC4)cc3)nc3c(C)cccn23)cc1`?
GAA glycogen mod: 15.8µM*

What do the screens show for `CCOC(=O)c1c(/N=C/c2ccccc2O)sc2c1CCC2`?
GAA inh: 3.9%; GAA glycogen mod: 17.8µM*; N370S GC: 1.1%; aGlu spleen mod: 0.3%; aGal spleen mod: 3.8%; GLA inh pH 4.5: -0.1

What do the screens show for `CCc1ccccc1`?
N370S GC: 7.5%; aGlu spleen mod: 10.7%; aGal spleen mod: 2.6%

What do the screens show for `CCOC(=O)CC(=O)CSc1nc(CC)c(C)cc1C#N`?
GAA glycogen mod: -5.0%; N370S GC: 9.7%; aGlu spleen mod: -7.6%; aGal spleen mod: 7.1%; GLA inh pH 4.5: 10.5

What do the screens show for `O=C(NN=C1C2CC3CC(C2)CC1C3)c1ccncc1`?
GAA inh: 4.0%; GAA glycogen mod: inconclusive; N370S GC: 6.8%; aGlu spleen mod: -11.5%; aGal spleen mod: -4.9%; GLA inh pH 4.5: -9.1

How did C#CCOCCOCCOCCNc1nc(N2CCN(C(=O)CCCCCCCCCCNC(=O)Cn3cc(C[C@@H](C)O)nn3)CC2)nc(N2CCN(C(=O)CCCCCCCCCCNC(=O)[C@H](CCCN=C(N)N)n3cc(C[C@@H](C)CC)nn3)CC2)n1 do in these assays?
N370S GC: 2.82µM*

What do the screens show for `CCCCc1nc2c(c3c1C[C@H](C)OC3)CN(C(=O)c1ccco1)CC2`?
N370S GC: 5.5%[12.8 µM]; aGlu spleen mod: 2.7%[17.4 µM]; aGal spleen mod: 3.1%[17.5 µM]; GLA inh pH 4.5: 6.8

Results for COc1cc(/C=C2/NC(=O)N(Cc3ccccc3F)C2=O)cc(OC)c1O ?
GAA inh: inconclusive; GAA glycogen mod: inconclusive; N370S GC: -17.0%; aGlu spleen mod: -14.4%; aGal spleen mod: inconclusive; GLA inh pH 4.5: inconclusive

Results for COc1ccc(S(=O)(=O)NNC(=O)c2cc3cc4ccccc4nc3s2)cc1 ?
GAA inh: inconclusive; GAA glycogen mod: 12.5µM*; N370S GC: -20.9%; aGlu spleen mod: 0.1%; aGal spleen mod: -12.1%; GLA inh pH 4.5: -13.6

How did COc1cccc(OC)c1C1=Nn2c(nnc2-c2ccccc2O)SC1 do in these assays?
N370S GC: 4.3%; aGlu spleen mod: 5.3%; aGal spleen mod: -1.0%

What do the screens show for `CN(C)c1ccc(N=Cc2ccco2)cc1`?
GAA inh: 3.1%; GAA glycogen mod: inconclusive; N370S GC: 14.4%; aGlu spleen mod: 9.3%; aGal spleen mod: 8.0%; GLA inh pH 4.5: 6.0

Results for CCOC(=O)C1=C(c2ccccc2)NC(=O)NC1c1cc(Cl)c(O)c(OC)c1 (stereo unspecified) ?
GAA inh: -2.6%; GAA glycogen mod: -28.7%; N370S GC: 0.8%; aGlu spleen mod: -3.1%; aGal spleen mod: 6.5%; GLA inh pH 4.5: 0.6

How did Oc1ccccc1N1CCN(c2nc(-c3cccs3)nc3ccccc23)CC1 do in these assays?
GAA glycogen mod: 39.8µM*; N370S GC: 4.47µM*; aGlu spleen mod: 6.0%; aGal spleen mod: 7.5%; GLA inh pH 4.5: -1.6

Results for NNc1ccc2nnc(C(F)(F)C(F)(F)C(F)(F)F)n2n1 ?
GAA inh: 7.9%; GAA glycogen mod: 31.6µM*; N370S GC: 12.8%; aGlu spleen mod: 4.1%; aGal spleen mod: 5.1%; GLA inh pH 4.5: 6.2

What do the screens show for `Cc1ccc(F)c(C2C3C=CCC(C)C3C(=O)N2Cc2ccccc2)c1` (stereo unspecified)?
N370S GC: 9.9%; aGlu spleen mod: -1.5%; aGal spleen mod: 3.2%
